Test [1] deals with Wnt5a (protein binding on small-molecule microarray). As to the kind of experiment: Wnt5a binders on small-molecule microarray, primary screen, biophysical, 635/667 nm fluorescence (AID 1142).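 Also: fluorescence read at 667 nm with signal to noise per printed feature.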 The settings on record: 635 nm fluorescence, higher = more signal.
Test [2] can be described thus: cell viability in Huh7 cells, primary screen, cytotoxicity control for HCV replication inhibitor project, CellTiter-Glo luminescence, basal, 48 h (AID 1143).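 Also: Huh7 hepatoma cells carrying a hepatitis C replication reporter with no stimulus; test concentration not given here.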 The settings on record: Huh7 HCV replicon, higher = more signal, called active from +8 up or from −8 down.
The nature of test [3]: P. aeruginosa biofilm formation inhibitors, primary screen, PAO1 strain, BacTiter-Glo luminescence, LB-PBS (AID 1144). The settings on record: 12 h, higher = more signal.
The nature of test [4]: CREB reporter modulators without forskolin, primary screen, cell-based, PC12, CRE-LacZ reporter, unstimulated (AID 1145). The settings on record: no forskolin, luminescence, 4.5 h, higher = more signal, called active from +8 up or from −8 down.
Test [5] in a line: CREB reporter modulators under forskolin, primary screen, cell-based, PC12, CRE-LacZ reporter, forskolin-stimulated (AID 1146).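 Also: PC12 cells with 6xCRE LacZ reporter stimulated by forskolin 10 µM; beta-galactosidase reporter signal reflecting CREB driven transcription.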 The settings on record: luminescence, 4.5 h, higher = more signal, called active from +8 up or from −8 down.
In test [6] the target is Streptavidin (Streptomyces avidinii) (UniProt P22629). As to the kind of experiment: streptavidin binders on small-molecule microarray, primary screen, artefact control for SMM compound annotation, biophysical, 635/667 nm fluorescence (AID 1147).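 Also: signal reflects streptavidin binding to arrayed compounds as a control protein.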 As to conditions: streptavidin binding, higher = more signal.
Streptavidin (Streptomyces avidinii), sequence (P22629 whole entry, looked up): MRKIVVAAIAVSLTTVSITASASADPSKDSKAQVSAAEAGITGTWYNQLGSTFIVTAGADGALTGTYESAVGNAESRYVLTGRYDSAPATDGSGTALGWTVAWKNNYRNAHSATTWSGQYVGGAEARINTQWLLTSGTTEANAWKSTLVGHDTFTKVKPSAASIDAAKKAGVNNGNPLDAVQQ
Test [7] in a line: small-molecule binders of probe aInhba, primary screen, biochemical, small-molecule microarray, 635/667 nm fluorescence (AID 1148).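 Also: score merges 667nm spot fluorescence with signal-to-noise for antibody binding to printed compounds.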 As to conditions: higher = more signal.
The target of test [8] is Torsin-1A (Homo sapiens) (UniProt O14656). Put plainly: torsin A binders from cell lysate, primary screen, small-molecule microarray, wild-type, 635/667 nm (AID 1149). As to conditions: COS7 hTOR1A-WT lysate, 635 nm fluorescence, higher = more signal.
Torsin-1A (Homo sapiens), sequence (O14656 whole entry, looked up): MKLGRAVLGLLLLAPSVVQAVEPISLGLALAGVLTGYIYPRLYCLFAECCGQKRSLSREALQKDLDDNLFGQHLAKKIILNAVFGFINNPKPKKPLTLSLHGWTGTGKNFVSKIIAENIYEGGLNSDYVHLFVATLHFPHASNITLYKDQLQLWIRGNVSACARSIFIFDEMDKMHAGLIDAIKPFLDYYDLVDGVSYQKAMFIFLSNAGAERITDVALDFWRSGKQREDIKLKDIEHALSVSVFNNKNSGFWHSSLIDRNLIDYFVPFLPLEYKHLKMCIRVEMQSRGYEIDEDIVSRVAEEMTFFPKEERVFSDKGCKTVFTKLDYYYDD
The target is the same in test [9]. As to the kind of experiment: small-molecule binders of mutant TOR1A in lysate, primary screen, cell lysate, small-molecule microarray, COS7 lysate, 635/667 nm fluorescence (AID 1150).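 Also: score pools 667 nm emission and signal to noise measuring lysate protein binding.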 The settings on record: COS7 hTOR1A mutant lysate, 635 nm fluorescence, higher = more signal.
Test [10] has as its system Sonic hedgehog protein (Shh). Put plainly: small-molecule binders of Shh protein, primary screen, biochemical, small-molecule microarray, 635/667 nm fluorescence (AID 1151).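 Also: Shh protein binding to compounds spotted on small-molecule microarray slides; score combines spot fluorescence intensity with signal-to-noise across triplicate slides.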 The settings on record: small-molecule microarray binding, 635 nm fluorescence; higher = more signal.
Test [11] in a line: E. coli DRC41 culture turbidity changes, primary screen, E. coli filamentation inducer project, strain DRC41, OD650, 48 h (AID 1152).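 Also: E. coli MC1000 strain DRC41 lacking acrAB efflux pump and sulA.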 The settings on record: E. coli DRC41 (acrAB sulA), higher = more signal, called active from +8 up or from −8 down.
Test [12] in a line: small-molecule binders of probe aLefty1, primary screen, biochemical, small-molecule microarray, 635/667 nm fluorescence (AID 1153).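 Also: score merges spot fluorescence with signal-to-noise ratio from the scanned slide images.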 As to conditions: higher = more signal.
Test [13] is described as follows: PSAC antagonists in infected red cells, primary screen, cell-based, P. falciparum Indochina, OD700, 1 h (AID 1154). As to conditions: P. falciparum Indochina infected RBC osmotic lysis, higher = more signal, called active from +8 up or from −8 down.
Test [14] in a line: PSAC antagonists in infected red cells, primary screen, cell-based, P. falciparum Indochina, OD700, 2 h (AID 1155).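 Also: lysis reports solute entry through the parasite surface anion channel PSAC; channel blockers reduce lysis of infected cells.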 As to conditions: P. falciparum Indochina infected erythrocytes, osmotic lysis OD700; higher = more signal, called active from +8 up or from −8 down.
Test [15] can be described thus: osmotic lysis modulators in infected erythrocytes, primary screen, PSAC antagonist project, cell-based, P. falciparum Indochina, OD700, 3 h (AID 1156). The settings on record: higher = more signal, called active from +8 up or from −8 down.
Test [16] is described as follows: PSAC antagonists in infected red cells, primary screen, cell-based, P. falciparum Indochina, OD700, 18 h (AID 1157). The settings on record: P. falciparum Indochina infected erythrocytes, osmotic lysis OD700, 18 h; higher = more signal, called active from +8 up or from −8 down.
A short description of test [17]: modulators of S6 phosphorylation in cells, primary screen, cell-based, A549, cytoblot, luminescence, serum-stimulated (AID 1158).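 Also: serum-stimulated A549 lung adenocarcinoma cells; signal is phosphorylated S6 detected by cytoblot immunostaining with HRP secondary.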 The settings on record: A549 phospho-S6 cytoblot, 5 h, higher = more signal.
Test [18] has as its target NADPH oxidase 2 (Homo sapiens) (UniProt P04839). Put plainly: NOX2-dependent H2O2 signal modulators, primary screen, NOX inhibitor project, cell-based, HEK293-NOX2, PMA-stimulated, Amplex Red fluorescence (AID 1159). Also: test concentration not given here. As to conditions: 45 min, higher = more signal, called active from +8 up or from −8 down.
Test [19] concerns the target NADPH oxidase 4 (Homo sapiens) (UniProt Q9NPH5). Put plainly: NOX4-dependent H2O2 signal modulators, primary screen, NOX inhibitor project, cell-based, HEK293-NOX4, tetracycline-induced, Amplex Red fluorescence (AID 1160). As to conditions: 45 min, higher = more signal, called active from +8 up or from −8 down.
Test [20] deals with NADPH oxidase 5 (Homo sapiens) (UniProt Q96PH1). Put plainly: NOX5-dependent H2O2 signal modulators, primary screen, NOX inhibitor project, cell-based, HEK293-NOX5, Amplex Red fluorescence (AID 1161). The settings on record: HEK293-NOX5, ionomycin, 45 min, higher = more signal.
NADPH oxidase 5 (Homo sapiens), sequence (Q96PH1 whole entry, looked up): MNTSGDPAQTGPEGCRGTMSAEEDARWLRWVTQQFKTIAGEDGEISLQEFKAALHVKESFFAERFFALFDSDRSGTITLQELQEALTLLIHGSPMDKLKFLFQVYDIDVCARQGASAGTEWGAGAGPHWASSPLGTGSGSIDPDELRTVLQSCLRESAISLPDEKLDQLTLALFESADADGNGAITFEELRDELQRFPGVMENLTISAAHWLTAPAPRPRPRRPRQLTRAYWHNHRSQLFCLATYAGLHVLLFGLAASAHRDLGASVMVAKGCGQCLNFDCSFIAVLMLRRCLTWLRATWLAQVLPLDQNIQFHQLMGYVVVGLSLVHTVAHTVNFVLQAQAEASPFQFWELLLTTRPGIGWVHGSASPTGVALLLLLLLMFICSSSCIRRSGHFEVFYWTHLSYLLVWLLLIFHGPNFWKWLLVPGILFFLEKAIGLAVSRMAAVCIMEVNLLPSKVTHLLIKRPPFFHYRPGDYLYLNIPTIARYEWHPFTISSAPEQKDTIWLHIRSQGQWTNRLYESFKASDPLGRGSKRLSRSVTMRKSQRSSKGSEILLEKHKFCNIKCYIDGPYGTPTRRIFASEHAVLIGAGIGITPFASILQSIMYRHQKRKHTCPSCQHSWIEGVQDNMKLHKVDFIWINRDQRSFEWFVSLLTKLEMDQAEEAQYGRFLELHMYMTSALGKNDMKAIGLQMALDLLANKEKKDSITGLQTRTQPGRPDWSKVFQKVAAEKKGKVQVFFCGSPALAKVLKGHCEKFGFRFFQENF

The structures appear in SMILES notation. Active and inactive are the calls of the source. Unless noted, no rule for the calls is given here.

NADPH oxidase 4 (Homo sapiens), sequence (Q9NPH5 whole entry, looked up): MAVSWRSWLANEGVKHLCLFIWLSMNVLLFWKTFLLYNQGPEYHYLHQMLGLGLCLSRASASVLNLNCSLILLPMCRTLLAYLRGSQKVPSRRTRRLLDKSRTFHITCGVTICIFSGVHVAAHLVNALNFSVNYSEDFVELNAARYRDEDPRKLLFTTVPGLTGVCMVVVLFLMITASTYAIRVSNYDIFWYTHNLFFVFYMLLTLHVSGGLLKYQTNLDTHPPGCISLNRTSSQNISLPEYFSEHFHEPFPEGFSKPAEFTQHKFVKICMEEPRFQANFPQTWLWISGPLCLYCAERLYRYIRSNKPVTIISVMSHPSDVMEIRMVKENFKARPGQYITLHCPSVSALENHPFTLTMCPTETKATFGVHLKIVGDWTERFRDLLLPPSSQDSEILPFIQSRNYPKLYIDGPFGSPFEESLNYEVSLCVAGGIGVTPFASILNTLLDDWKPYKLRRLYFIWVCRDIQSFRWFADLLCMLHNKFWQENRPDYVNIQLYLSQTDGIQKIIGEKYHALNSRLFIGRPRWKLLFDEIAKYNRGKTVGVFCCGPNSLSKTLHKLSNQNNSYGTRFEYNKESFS
NADPH oxidase 2 (Homo sapiens), sequence (P04839 whole entry, looked up): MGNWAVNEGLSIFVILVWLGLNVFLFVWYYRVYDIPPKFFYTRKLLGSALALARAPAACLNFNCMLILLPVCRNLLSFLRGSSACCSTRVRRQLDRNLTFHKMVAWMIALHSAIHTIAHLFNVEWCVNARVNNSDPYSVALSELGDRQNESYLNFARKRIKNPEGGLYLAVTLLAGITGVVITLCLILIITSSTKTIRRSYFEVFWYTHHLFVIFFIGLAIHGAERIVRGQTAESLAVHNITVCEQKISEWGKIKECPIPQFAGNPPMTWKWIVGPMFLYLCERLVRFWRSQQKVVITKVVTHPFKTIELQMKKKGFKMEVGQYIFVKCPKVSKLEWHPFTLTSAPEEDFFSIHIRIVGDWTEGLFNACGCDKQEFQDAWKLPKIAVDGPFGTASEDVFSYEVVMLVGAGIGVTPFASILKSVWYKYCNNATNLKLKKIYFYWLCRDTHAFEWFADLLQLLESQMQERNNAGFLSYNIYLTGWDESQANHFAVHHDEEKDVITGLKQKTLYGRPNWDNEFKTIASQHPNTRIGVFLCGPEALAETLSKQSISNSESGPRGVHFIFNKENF

For the compound `CC(C)[Si](C#CCCCC#N)(Oc1ccccc1Br)C(C)C`, the composite z-score in test [1] was 0.0696; in test [6], 0.525; in [7], -0.15; with Torsin-1A (Homo sapiens) [8], 0.42; with Torsin-1A (Homo sapiens) [9], 0.222; in test [10], 0.544. The composite z-score in test [12] was -0.104. Also, the z-score is -0.0761 (inactive) in [2]; 0.0648 (inactive) in test [3]; -0.519 (inactive) in test [4]; -0.0887 (inactive) in [5]; -0.4 (inactive) in test [11]; 0.614 (inactive) in test [13]. Besides, the z-score in [14] is 1.01 (inactive); in [15] it was -0.494 (inactive); in test [16], 0.823 (inactive); in test [17], -0.49; in [18] it was -0.273 (inactive); in [19] it was -0.161 (inactive). In test [20], this compound had a z-score of -0.18.
`COCC(=C=CC[C@H](O)c1ccccc1OCCO)CCO`: the composite z-score in test [1] is 0.0821; in [6], -0.193; in [7], 0.115; with Torsin-1A (Homo sapiens) [8], 0.871; with Torsin-1A (Homo sapiens) [9], 0.542; in test [10] it was 1.09. The same compound had a composite z-score in test [12] of -0.206. Further, the z-score in test [2] was -0.231 (inactive); in [3], -0.109 (inactive); in [4], 2.48 (inactive); in [5], 1.01 (inactive); in test [11], 0.0257 (inactive); in [13], 2.69 (inactive). Also, the z-score in test [14] is -0.0718 (inactive); in test [15] it was -0.107 (inactive); in [16], 0.0371 (inactive); in test [17], -0.509; in test [18], 0.281 (inactive); in [19], 0.263 (inactive). The z-score in [20] was -0.397.
With `CCCCN1CC=CC23O[C@@H]4/C=C\CCCOC(=O)C4[C@H]2C(=O)N(CCCCCO)[C@@H]3C1=O` (stereo not given in full), the composite z-score was 0.0311 in test [1]; -1.43 in [6]; -0.211 in test [7]; -0.0808 in the test with Torsin-1A (Homo sapiens) [8]; 0.777 in the test with Torsin-1A (Homo sapiens) [9]; -0.695 in test [10]. Besides, the composite z-score in [12] is -0.328. Further, the z-score in [2] is -0.103 (inactive); in test [3], 0.0433 (inactive); in test [4] it was 0.333 (inactive); in test [5], -0.391 (inactive); in [11], -0.852 (inactive); in test [13], 0.896 (inactive). Also, the z-score in test [14] is 0.481 (inactive); in test [15], -0.765 (inactive); in [16] it was 0.0625 (inactive); in [17] it was -0.782; in test [18] it was 1.07 (inactive); in [19] it was -0.18 (inactive). In [20], the z-score is 1.74.
For the compound `O=C1NC(=O)C2C1C=CC(C(O)c1ccc(I)cc1)N2Nc1ccc(Cl)cc1Cl` (stereo not given), the composite z-score is 0.372 in test [1]; 1.34 in test [6]; 0.337 in [7]; 0.0137 with Torsin-1A (Homo sapiens) [8]; 0.303 with Torsin-1A (Homo sapiens) [9]; -0.366 in test [10]. In test [12], this compound yielded a composite z-score of 0.618. The z-score in test [2] was -1.58 (inactive); in test [3], -1.74 (inactive); in [4] it was 1.77 (inactive); in test [5] it was -0.299 (inactive); in test [11], -0.971 (inactive); in test [13] it was 5.17 (inactive). In addition, the z-score is 0.872 (inactive) in test [14]; -1.72 (inactive) in [15]; -1.16 (inactive) in [16]; 1.22 in test [17]; -0.204 (inactive) in test [18]; -4.36 (inactive) in [19]. For the same compound, in test [20], the z-score was -0.634.
